# GLP-1R agonist: agonists of human GLP-1 receptor; P43220; HEK293 GLP-1R CRE-luciferase, luminescence, 4-6 h; cells express a hypersensitive GLP-1R form; Potency, µM (titrated, usually from 45.6 µM), for inactives: top-dose activation, most hits filed as activators; 0.007% of 380,000 active; AID 624172; also: % of control where 0% means no effect
# HEK293 tox: cytotoxicity counter-screen for GLP-1 receptor inverse agonists; HEK293 cAMP-luciferase reporter cells, luminescence, 24 h; Potency, µM (highest dose often 38.3 µM), for inactives: at the highest dose activity change, negative = inhibition, hits mostly inhibitors; 0.13% of 410,000 active;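 also: loss of luciferase light is scored as toxicity; % is scaled to controls: 0 for no effect and ±100 for the full control effect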
#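 To flag toxic compounds, the library was rerun on cells for 24 hr at 37 deg C and 5% CO2. Viability-linked luminescence was captured 12 min after adding luciferase detection reagent.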
# GLP-1R inv ag: inverse agonists of human GLP-1 receptor. P43220. HEK293 GLP-1R CRE-luciferase, luminescence, 24 h; GLP-1R form is constitutively active. Potency, µM (doses to about 38.3 µM), without a hit: at the top dose activity change, negative = inhibition, usual class: inhibitors. 1.6% of 410,000 active. AID 624417; also: % is scaled to controls: 0 for no effect and ±100 for the full control effect; nearly all actives have a fitted effect of over 55% in size
#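 HEK293 cells stably co-expressing constitutively active GLP-1R and a cAMP-responsive luciferase reporter were seeded in DMEM with 10% Nu serum, given compounds after 12 h, and incubated 24 h at 37 deg C. Luminescence was then read.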
# VP16 counter: counter-screen for ROR gamma inhibitors: Gal4-VP16 reporter; Drosophila S2 Gal4-VP16 UAS-luciferase, luminescence, 20 h; Potency, µM (titrated, usually from 53.6 µM), for the others: at the top dose activity, negative = inhibition, actives largely listed as inhibitors; 3.5% of 310,000 active; AID 2546;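 also: Gal4-VP16 expression switched on by copper sulfate through the metallothionein promoter; % is scaled to controls: 0 for no effect and ±100 for the full control effect; nearly all actives have a fitted effect of over 50% in size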
# RORg inh: blocks mouse ROR gamma transcriptional activity | P51450 | Drosophila S2 Gal4-RORgamma UAS-luciferase reporter, 20 h | Potency, µM (highest dose often 53.6 µM), for inactives: at the top dose activity change, negative = inhibition, most hits filed as inhibitors | 5.4% of 310,000 active; also: % is scaled to controls: 0 for no effect and ±100 for the full control effect; nearly all actives have a fitted effect of over 60% in size
# Target sequence (P51450 whole entry, looked up, the tested form may be a part): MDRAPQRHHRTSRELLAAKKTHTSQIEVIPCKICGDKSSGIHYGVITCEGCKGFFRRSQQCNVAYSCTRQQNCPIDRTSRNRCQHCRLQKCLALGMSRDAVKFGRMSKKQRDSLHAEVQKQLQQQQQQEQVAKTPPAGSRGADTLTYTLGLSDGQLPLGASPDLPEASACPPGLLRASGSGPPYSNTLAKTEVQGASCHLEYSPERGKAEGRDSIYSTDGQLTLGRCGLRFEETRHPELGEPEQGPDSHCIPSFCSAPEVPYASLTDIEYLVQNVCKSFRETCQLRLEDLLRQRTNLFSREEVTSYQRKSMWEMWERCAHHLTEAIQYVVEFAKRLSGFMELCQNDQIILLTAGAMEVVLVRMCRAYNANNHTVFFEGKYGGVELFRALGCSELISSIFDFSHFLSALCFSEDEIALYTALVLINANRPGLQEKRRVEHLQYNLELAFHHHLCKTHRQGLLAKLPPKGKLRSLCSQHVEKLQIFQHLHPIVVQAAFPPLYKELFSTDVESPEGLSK
#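 In this cell-based reporter format, copper sulfate (700 uM final) drives Gal4–ROR gamma fusion expression from a metallothionein promoter in Drosophila Schneider cells; compounds preincubated 1 hr, reporter read after 20 hr at ambient temperature.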
# The depositor's hits bear a star; ? = inconclusive; nt = no result shown; [ ] = remark or other dose. Hits are enriched below; roughly 5.9% of the tested compounds scored in any of these assays. Calls follow the shape of the dose curve; as a rule, active = well fitted curve in the direction sought with a large enough effect; inconclusive = small, poorly fitted or top-dose-only effect, or another doubt; inactive = no such curve, though single readings can be large; an effect the other way counts as inactive or inconclusive. Potency is read from the fitted curve at half-maximal effect.
SMILES,GLP-1R agonist,HEK293 tox,GLP-1R inv ag,VP16 counter,RORg inh
Cc1cccc(N2CCN(C(=O)CCc3c(C)nc4ncnn4c3C)CC2)c1C,-2.4%,-15.5%,-9.7%,nt,nt
Fc1ccc(NC(=S)N2N=CCC2c2ccccc2)cc1 (stereo not given),2.7%,1.1%,0.0%,7.94µM*,3.55µM*
COC(=O)c1ccc(-c2ccc(C3C4C=CCC(C)C4C(=O)N3Cc3ccccc3)c(F)c2)cc1 (stereo not given),nt,nt,nt,2.2%,31.0%
CCC(C(=O)Nc1cc(C)nn1-c1nc(C)cc(C)n1)c1ccccc1 (stereo not given),18.9%,?,3.55µM*,-18.0%,-16.9%
COc1cc(OC)cc(C(=O)NC(=S)NCc2ccco2)c1,13.4%,2.6%,-17.5%,11.2µM*,5.01µM*
CCOc1ccc2c(c1)C(N(CCN1CCOCC1)C(=S)Nc1ccccc1OC)CC(C)(C)O2 (stereo not given),4.7%,5.7%,-20.2%,?,15.8µM*
N#Cc1c(C(F)(F)F)cc(-c2cccs2)nc1SCc1ccccc1F,nt,-7.7%,4.3%,nt,nt
COc1ccc(NC(=O)C(=O)NCC(c2cccnc2)N2CCc3ccccc3C2)cc1 (stereo not given),nt,-1.8%,?,nt,nt
O=S(=O)(O)OCC1OC(OC2(COS(=O)(=O)O)OC(COS(=O)(=O)O)C(OS(=O)(=O)O)C2OS(=O)(=O)O)C(OS(=O)(=O)O)C(OS(=O)(=O)O)C1OS(=O)(=O)O (stereo not given),-2.8%,nt,nt,nt,nt
C=CCNC(=S)NC(=O)c1csc([N+](=O)[O-])c1,0.0%,6.5%,10.4%,?,?
CCOC(=O)c1cnc(-n2nc(C)cc2C)nc1N(CC)CC,20.6%,2.82µM*,0.0%,4.47µM*,1µM*
Cc1nnc(NC(=O)c2nc(S(=O)(=O)Cc3ccccc3C)ncc2Cl)s1,-5.0%,?,?,0.708µM*,3.55µM*
Cc1nc2ccccc2cc1C(=O)N/N=C/c1cccs1,4.8%,-3.9%,16.9%,?,10µM*
CC1(CN2CCC(n3c(=O)[nH]c4ccccc43)CC2)OCc2ccccc2-n2cccc21 (stereo not given),1.1%,nt,nt,1.6%,28.7%
CCC(NC(=O)Nc1ncccc1C)(C(F)(F)F)C(F)(F)F,-15.9%,-0.3%,14.5%,-2.8%,6.7%[10 µM]
COc1cc(NS(=O)(=O)c2ccc(N)cc2)nc(C)n1,1.2%,nt,nt,nt,nt
O=C1CCCC=C1[C@H](O)CCCCBr,nt,nt,nt,12.2%[10 µM],-4.1%[10 µM]
CSc1ccc(CCNC(=O)CCn2c(=O)c3cccn3c3cccnc32)cc1,nt,-11.9%,-3.3%,nt,nt
Cc1cccc(-n2ncc3c(NC(C)C)ncnc32)c1,3.7%,-22.4%,?,?,?
Cc1ccc(-c2nnc(-c3ccccc3)o2)cc1,-3.3%,19.0%,-0.4%,10µM*,?
CCCCCCSC1=C(C#N)C(c2ccc(O)cc2)CC(=O)N1 (stereo not given),?,-3.8%,5.01µM*,22.1%,8.4%
COc1ccccc1NS(=O)(=O)c1cc2c(cc1Cl)NC(=O)CO2,nt,0.8%,-2.9%,nt,nt
CCOc1ccc(NC(=O)c2ccc3c(=O)n(-c4ccc(OC)cc4OC)c(=S)[nH]c3c2)cc1,nt,nt,nt,15.8µM*,?
COc1ccc(Cl)cc1NC(=O)C/C(C)=N/NC(=O)c1ccc(O)cc1,-15.1%,1.3%,?,?,8.91µM*
O=C(Nc1ccc(F)cc1)C1CCCN(c2ncnc3c2nc2n3CCCCC2)C1 (stereo not given),nt,0.5%,?,nt,nt
SMILES,GLP-1R agonist,HEK293 tox,GLP-1R inv ag,VP16 counter,RORg inh
Cc1ccc(-c2nc(P(=O)(c3ccccc3)c3ccccc3)c(N3CCOCC3)o2)cc1,3.8%,-30.4%,10µM*,15.8µM*,3.55µM*
CCOC(=O)/C(=N\Nc1ccc(Br)cc1)N1CCN(c2ccccc2OC)CC1,0.9%,?,2.24µM*,0.3%,10.1%
CC(C)C(=O)N[C@H]1CCCN1C(=O)/C=C\c1ccccc1,nt,nt,nt,-3.9%[10 µM],-3.6%[10 µM]
Cc1ccc(C(C)C)c(OCCNC(=S)Nc2cccc3ccccc23)c1,5.6%,?,?,3.16µM*,1.26µM*
CC(C)c1ccc(OCC(=O)Nc2cc(-c3ccccc3)no2)cc1,nt,-10.5%,-12.9%,nt,nt
COc1ccc(-c2ccc(OC)c(C3C4C=CCC(C)C4C(=O)N3Cc3ccccc3)c2)cc1 (stereo not given),nt,nt,nt,6.0%,-16.1%
Cc1ccc(S(=O)(=O)Nc2ccccc2C(=O)Nc2nc(-c3ccc(F)cc3)cs2)cc1,-18.1%,?,3.16µM*,-7.9%,15.6%
COc1ccc(CNC(=O)c2cnn(-c3ccc(C)cc3)c2-n2cccc2)cc1OC,nt,0.3%,-23.4%,nt,nt
CCOc1cccc(/C=N/NC(=S)Nc2ccccc2[N+](=O)[O-])c1O,-3.1%,?,?,11.2µM*,5.01µM*
Cc1ccccc1-c1nc(-n2ccnc2)c2ccccc2n1,nt,nt,nt,9.2%,10µM*
O=C(Nc1ncc(Cc2ccccc2)s1)c1cccs1,-10.3%,-17.2%,?,?,0.0%[10 µM]
COc1ccc(Cl)cc1NC(=S)Nc1ccccc1C,4.0%,-5.2%,-12.7%,?,11.2µM*
CSc1ccc(CNC(=O)Cn2nc(N3CCN(c4ccccc4)CC3)ccc2=O)cc1,nt,0.7%,-14.7%,nt,nt
Cc1ccccc1C(=O)O/N=C(\N)Cc1cccs1,14.8%,?,?,?,7.94µM*
COc1ccccc1C(=O)NCC(=O)NC(C)CCc1ccccc1 (stereo not given),0.4%,-0.3%,1.4%,14.1µM*,6.31µM*
Cc1ccc(C(=O)NC(=S)Nc2ccc(NC(=O)c3cccs3)cc2)cc1[N+](=O)[O-],-8.1%,1.2%,4.2%,6.31µM*,6.31µM*
Cc1ccc(C(=O)N2CCN(c3ncc(C(F)(F)F)cc3Cl)CC2)s1,6.0%,2.7%,?,-6.2%,-5.4%
Cc1ccc(-c2nn(-c3ccc(F)cc3)c3c2cnc2cc(F)c(F)cc23)cc1,-1.9%,-10.1%,-1.2%,nt,nt
Nc1c(-c2n[nH]c(=S)n2-c2ccc(Cl)cc2Cl)cnn1-c1ccccc1,-0.6%,-15.0%,-14.6%,-19.1%,2.82µM*
O=C(N/N=C/c1cccc(Oc2ccccc2)c1)c1ccc(O)cc1O,14.6%,-4.1%,?,2.24µM*,0.631µM*
CCCCCCC1(C)NC(=S)N(c2ccccc2)N1 (stereo not given),2.2%,-2.6%,?,-2.9%,7.08µM*
COC(=O)c1c(NC(=O)c2nc(SCc3ccc(F)cc3)ncc2Cl)sc2c1CCCC2,nt,-2.5%,3.0%,nt,nt

# Compound activity (PubChem)
